We go through 31 molecules from PubChem BioAssay (NCATS).

Records with an inconclusive call do not appear. Calls of active or inactive are those of the source. The call rests on the fitted dose curve; in most records, active means well fitted inhibition curve with a large enough effect; inconclusive means small, poorly fitted or top-dose-only effect; inactive means flat fitted curve, though single readings scatter.
On the % scale 0 is the no-effect control and ±100 the full control effect; potency means the concentration at half of the fitted maximal effect.

The test has as its system CRL-7250. Briefly: Cytotoxic Profiling of Annotated Libraries Using Quantitative High-Throughput Screening (AID 1296008). Further: nearly all actives have a fitted effect of over 60% in size. Conditions: Five cell lines viability, CellTiter-Glo ATP luminescence, 48-72 h; max response: hits give low values. The method, boiled down:
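Cells exposed to compounds for 48 or 72 hr at 37 degrees Celsius. Viability read as ATP-coupled luminescence with CellTiter-Glo after 10 min at room temperature.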
Turning to `C/C(=C\C=C\C(C)C1CCC2(C)C3CCC4C(C)(C)C(=O)CCC45CC35CCC12C)C(=O)O` (stereo unspecified), the max response was -5.15% (inactive).
Still for that read-out and setting: the result for `C1CCC[C@H]2CCCN3CC[C@@H](CCCCCC[C@@H]4CCCN5CC[C@@H](CC1)O[C@@H]45)O[C@@H]23` reads 0.135% (inactive); that for `C[C@H](Nc1ncnc2nc[nH]c12)c1cc2ccc(F)cc2nc1-c1ccccn1`, -2.06% (inactive).
As to `CC1=C(C(=O)OCc2ccccc2)C(c2ccc(-c3ccccc3)cc2)NC(=O)N1CCCCCC(=O)O` (stereo unspecified), the max response was -0.424% (inactive).
The same measure, in the same setting: to `CC1CCC2C(C(=O)O)=COC(O[C@@H]3O[C@H](CO)[C@@H](O)[C@H](O)[C@H]3O)C12` (stereo partly specified) belongs -11.5% (inactive); to `Cc1cc(N2CCN([C@@H]3CN[C@H](C(=O)N4CCSC4)C3)CC2)n(-c2ccccc2)n1`, -17.8% (inactive); to `CC(C(O)/C=C/C(C)(C)O)C1CCC2(C)C3C(=O)C=C4C(CCC(O)C4(C)C)C3(C)CCC12C` (stereo unspecified), -0.192% (inactive).
`C/C=C(\C)C(=O)O[C@H]1[C@@H](O[C@]2(COC(=O)CC(C)C)O[C@H](COC(=O)C(C)CC)[C@@H](OC(C)=O)[C@@H]2O)O[C@H](COC(C)=O)[C@@H](O)[C@@H]1O` (stereo partly specified): the max response is 0.451% (inactive).
On to `Cc1cc(OCc2nc(-c3ccccc3Cl)cs2)ccc1OCC(=O)O`, for which the max response is -3.46% (inactive).
Consider `C=CC(C)(O)CC/C=C(\C)C(=O)OC1C(O)C(CO)OC(OC(=O)C23CCC(C)(C)CC2C2=CCC4C5(C)CCC(OC6OC(COC7OCC(OC(C)=O)C(O)C7OC7OC(COC(C)=O)C(O)C(O)C7O)C(O)C(O)C6O)C(C)(C)C5CCC4(C)C2(C)C(O)C3O)C1OC1OCC(OC2OCC(O)C(OC3OCC(O)C(O)C3O)C2O)C(O)C1O` (stereo unspecified), for which the max response is -9.65% (inactive).
On the same count and under the same terms, to `COc1ccc(C2COc3cc(O)ccc3C2)c(O)c1` (stereo unspecified) belongs -2.17% (inactive); to `CC(=O)OC/C=C(\C)C(CC1C(C)=C(OC(C)=O)C(=O)C2C(C)(C)C(O)CCC12C)OC(C)=O` (stereo unspecified), 1.57% (inactive); to `CC(C)=CCC/C(C)=C/CO[C@@H]1O[C@H](CO)[C@@H](O)[C@H](O)[C@H]1O`, -5.48% (inactive).
Turning to `C[C@H]1O[C@@H](O[C@H]2CC[C@@]3(C)C(CC[C@]4(C)C3CC=C3C5CC(C)(C)CC[C@]5(C(=O)O)CC[C@]34C(=O)O)C2(C)C)[C@H](O)[C@@H](O)[C@@H]1O` (stereo partly specified), the molecule was called inactive.
For `CC(C)/C=C1\NC(=O)C(C(C)C)n2c1nc1c(c2=O)C=CC=CO1` (stereo unspecified), the max response is -11.8% (inactive).
For the molecule `CCN1CCN(Cc2ccc(NC(=O)c3ccc(C)c(NC(=O)c4cncc(-c5cccs5)c4)c3)cc2C(F)(F)F)CC1`, the Potency was 461 nM (active).
The same measure, in the same setting: the result for `CCOc1cc2ncc(C#N)c(Nc3ccc(F)c(Cl)c3)c2cc1NC(=O)/C=C/CN(C)C` reads 651 nM (active).
In the case of `O=C1N=C(N2CCOCC2)CN1c1ccc(Cl)cc1`, the max response is -3.02% (inactive).
`COc1ccc(Oc2cc(C)c(-c3csc(NC(=O)c4ccncc4)n3)c(C)c2)cc1`: the Potency is 651 nM (active).
`CC(C)(O)/C=C/CC(C)(O)C1C(O)CC2(C)C3CCC4C(C)(C)C(=O)CCC4(C)C3CCC12C` (stereo unspecified): the max response is -2.19% (inactive).
Still for that read-out and setting: the result for `Cc1cccc(S(=O)(=O)N2CCC[C@@H]2CCN2CCC(C)CC2)c1` reads -2.64% (inactive); that for `C/C=C/C=C/C(=O)N1CC[C@]23c4ccccc4N[C@H]4N(C)c5cccc6c5[C@@]42CCN([C@H]6C2OC2(C)C)[C@H]13` (stereo partly specified), -2.8% (inactive).
Take `Cc1ccc(Cc2c(C)nc3nc(SCC(=O)NCCN4CCNCC4)nn3c2C)cc1`: the molecule was called inactive.
Turning to `OC[C@H]1O[C@@H](Oc2cc(O)c3c(c2)O[C@@H](c2ccc(O)cc2)[C@H](O)C3)[C@H](O)[C@@H](O)[C@@H]1O`, the max response was -1.22% (inactive).
As for `NC(=O)c1cccc(-c2cc(OC(=O)NC3CCCCC3)ccc2O)c1`, the max response is 2.23% (inactive).
Regarding `COc1ccc(N(C)c2nc(C)nc3ccccc23)cc1`, the Potency is 10.3 nM (active).
On to `CC(=O)OCC1(O)CCC2C(COC3OC(CO)C(O)C(O)C3OC(=O)/C=C/c3ccc(O)cc3)=COC(OC(=O)CC(C)C)C21` (stereo unspecified), for which the result was inactive.
For `Cc1ccccc1CN1C2=NCCN2C(=O)C2=C1CCN(Cc1ccccc1)C2`, the max response was -16.8% (inactive).
`CCOC(=O)CCN(C(=O)c1ccc2c(c1)nc(CNc1ccc(C(=N)N)cc1)n2C)c1ccccn1`: the max response is 2.71% (inactive).
Consider `COc1cc(C(=O)O)ccc1OC1OC(CO)C(O)C(O)C1O` (stereo unspecified), for which the outcome was inactive.
Regarding `O=C1NC(Cc2c[nH]c3ccccc23)C(=O)NC1Cc1c[nH]c2ccccc12` (stereo unspecified), the max response is -0.609% (inactive).
